Assay results reported in the supplement of paper PMC7156485.
± gives the standard deviation of the averaged measurements.

System: HCC1569
Assay: cell number relative to DMSO (% of DMSO); higher = more cells (less growth inhibition / toxicity)
Details: concentration: 10 µM; 24 h
How it was run: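 HCC1569 and TDF cells were seeded at 800 per well in 384-well plates in RPMI with 10% FBS and treated with compounds at 10 µM for 24 h at 37 °C, in triplicate. After fixation in 3.7% formaldehyde, cells were stained with a rabbit anti-H1.0 antibody, an AlexaFluor 647 secondary and DAPI, and six fields per well were imaged at ×10. H1.0 nuclear intensity or cell number is given as percent of the plate control, using the median of replicates, with HCC1569 values smoothed for positional effects.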
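Note: TDF denotes transformed human dermal fibroblasts of mesenchymal origin.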

SMILES	cell number
COc1ccc2c(c1)=NC1=C(C)NCCC=21 [Harmaline]	99.3
CCN1CC2(COC)CCC(OC)C34C5CC6(O)C(OC)CC(OC(C)=O)(C5C6C(=O)c5ccc(OC)cc5)C(C(OC)C23)C14 (centres undefined) [Bulleyaconotine A]	99
CC(C)N(CCC(C(N)=O)(c1ccccc1)c1ccccn1)C(C)C (centres undefined) [Disopyramide]	99.8
CCN(C)C(=O)Oc1cccc([C@H](C)N(C)C)c1.O=C(O)C(O)C(O)C(=O)O	98.4
Cl.O=C(CCCN1CCC2(CC1)C(=O)N(CCc1ccc(N=C=S)cc1)CN2c1ccccc1)c1ccc(F)cc1 [N-(p-Isothiocyanatophenethyl)spiperone hydrochloride]	82.7
CN1CCC(c2c[nH]c3ccc(O)cc23)CC1.O=C(O)C=CC(=O)O	101
C=CC1CN2CCC1CC2C(O)c1ccnc2ccccc12 (single isomer, unassigned; (-)) [(-)-Cinchonidine]	100
CCCCCCCCCCCCCC(=O)OC1C(C)C2(O)C(C=C(CO)CC3(O)C(=O)C(C)=CC32)C2C(C)(C)C12OC(C)=O (centres undefined) [Phorbol 12-myristate 13-acetate]	99 ± 4.3
Cc1nccc2c1[nH]c1ccccc12 [Harmane]	100 ± 0.98
CCN(CC)C(=O)NC1C=C2c3cccc4[nH]cc(c34)CC2N(C)C1.O=C(O)C=CC(=O)O (stereo not drawn) [R(+)-Lisuride hydrogen maleate]	103
CC1=CC23C(=O)C(C=C(CO)C(O)C2(O)C1O)C1C(CC3C)C1(C)C (centres undefined) [Ingenol]	102
CCCN1CC(CSC)CC2c3cccc4[nH]cc(c34)CC21.CS(=O)(=O)O (centres undefined) [Pergolide mesylate]	95.8
C[N+]1(C)C2CC(OC(=O)C(CO)c3ccccc3)CC1C1OC12.O=[N+]([O-])[O-] (single isomer, unassigned; (-)) [(-)-Scopolamine methyl nitrate]	99.7
CCN1CC2(COC)CCC(OC)C34C5CC6C(OC)CC7(OCOC7(C(O)C23)C14)C5C6OC (centres undefined) [Delcorine]	103
CCN1CC2(C)CCC(O)C34C5CC6C(OC)CC(O)(C(CC23)C14)C5C6O (centres undefined) [Karakoline]	103.2 ± 0.75
CN1C2CCC1CC(OC(=O)C(CO)c1ccccc1)C2 (centres undefined) [Atropine]	104
CN(C)CCc1ccc(O)cc1.CN(C)CCc1ccc(O)cc1.O=S(=O)(O)O [Hordenine sulfate]	99.3
CC12CCC3C(CC=C4CC(O)CCC43C)C1CCC2=O (centres undefined) [Dehydroepiandrosterone]	105
Cl.NC(=O)c1ccc(OCC(O)CN2CC=C(c3ccc(F)cc3)CC2)cc1 (centres undefined)	105
CCCCc1ccc(C(=O)O)nc1 [Fusaric acid]	105

SMILES	cell number
CN1CC[C@@]2(C)c3cc(OC(=O)Nc4ccccc4)ccc3N(C)[C@@H]12	103
O=P1(N(CCCl)CCCl)NCCCO1 (centres undefined) [Cyclophosphamide]	107
CN(C)C1C(=O)C(C(N)=O)=C(O)C2(O)C(=O)C3=C(O)c4c(O)cccc4C(C)(O)C3CC12 (centres undefined) [Tetracycline]	104
O=C1CCCN1CC#CCN1CCCC1 [Oxotremorine]	101
CCCN1CCOC2c3cc(O)ccc3OCC21.Cl (racemic)	104
CCC(C)CC(C)N (centres undefined) [1,3-dimethylpentylamine]	103
CC1OC(=O)C2CC3CCCCC3C(C=CC3CCCC(C)N3C)C12 (centres undefined) [Himbacine]	103
CCC(C)C=C(C)C=CC1=CC2=C(Cl)C(=O)C(C)(OC(C)=O)C(=O)C2=CO1 (centres undefined) [Sclerotiorin]	97.9
Cl.NCC#Cc1ccccc1 [3-Phenylpropargylamine hydrochloride]	104
C=CCN1CCC23c4c5ccc(O)c4OC2C(=O)CCC3(O)C1C5 (centres undefined) [Naloxone]	98.5
CC1=C(O)C(=O)C2OC2C1=O (single isomer, unassigned; (-))	80
Cc1c2ccncc2c(C)c2c1[nH]c1ccccc12 [Ellipticine]	69.4 ± 8.6
CCC1C(C)=NN=C(c2ccc(OC)c(OC)c2)c2cc(OC)c(OC)cc21 (centres undefined)	93.8
O=c1cccc2n1CC1CNCC2C1 (single isomer, unassigned; (-)) [(-)-Cytisine]	103
Br.NC1CCc2cc(O)c(O)cc2C1 (centres undefined) [6,7-ADTN hydrobromide]	104
Cl.Cl.Oc1ccc2c3c1OC1c4[nH]c5c(c4CC4(O)C(C2)N(CC2CC2)CCC314)CC1(O)C2Cc3ccc(O)c4c3C1(CCN2CC1CC1)C5O4 (centres undefined) [nor-Binaltorphimine dihydrochloride]	106
CN1C2CC(OC(=O)C(CO)c3ccccc3)CC1C1OC12 (centres undefined) [Scopolamine]	102
CC(=O)OC1C2C(OC(=O)Cc3ccccc3)C(C)CC2(OC(C)=O)C(=O)C(C)=CC2C(CCC13CO3)C2(C)C (centres undefined) [Euphorbiasteroid]	102
O=[N+]([O-])C=Cc1ccc2c(c1)OCO2 [Syk Inhibitor III]	37.1
